Bioassay records: PubChem BioAssay, Broad Institute
miR-122 inh – raises miR-122 sensor activity in Huh7 cells | Huh7 psiCHECK-miR122 Renilla luciferase sensor, 48 h | activation, % at 12.5 µM | 340,000 compounds, 0.14% hits | AID 623901;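 active means mean activation of 30% or more, with every replicate also reaching 30%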;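 further: higher luciferase signal means stronger suppression of miR-122 activity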
Large screens that a line does not name were inactive. Shown is part of a subset that was picked to be rich in hits.

CO[C@@H]1CN(C)C(=O)c2ccc(NC(=O)C3CCC3)cc2OC[C@H](C)NC[C@@H]1C	none
C[C@@H]1CN([C@H](C)CO)C(=O)c2cc(NC(=O)Nc3cccc4ccccc34)ccc2O[C@@H]1CN(C)C(=O)Nc1ccccc1	none
COc1ccccc1C(=O)Nc1ccc2c(c1)C(=O)N(C)[C@H]1CC[C@H](CC(=O)NCc3ccc(Cl)c(Cl)c3)O[C@H]1CO2	none
O=S(=O)(c1ccccc1F)N1CC[C@@H]2[C@@H](CO)Nc3ccc(-c4ccc(F)cc4)cc3[C@@H]21	none
O=C(COC(=O)Cc1ccc(S(=O)(=O)N2CCOCC2)s1)Nc1ccc2c(c1)OCO2	miR-122 inh 31.4
C[C@H](CO)N1C[C@H](C)[C@@H](CN(C)Cc2ccc(-c3ccccc3)cc2)Oc2ccc(NC(=O)Cc3ccccc3)cc2CC1=O	miR-122 inh 34.8
C[C@H](CO)N1C[C@H](C)[C@H](CN(C)C(=O)NC2CCCCC2)Oc2ncc(-c3ccccc3F)cc2C1=O	none
CC(=O)Nc1ccc(C(=O)Nc2ccc(S(=O)(=O)NCC3CCCO3)cc2)cc1 (stereo not given)	none
CCCC(=O)Nc1ccc2c(c1)C(=O)N(C)[C@@H]1CC[C@H](CC(=O)NCC(F)(F)F)O[C@H]1CO2	miR-122 inh 36.7
C[C@@H]1CN([C@H](C)CO)C(=O)c2cc(-c3cccc(F)c3)cnc2O[C@H]1CN(C)Cc1cncnc1	none
C[C@H](CO)N1C[C@H](C)[C@H](CN(C)C(=O)c2ccccn2)Oc2ncc(-c3cccc(F)c3)cc2C1=O	none
COc1ccc(C#Cc2ccc3c(c2)O[C@@H](CN(C)C(=O)NC2CCCCC2)[C@H](C)CN([C@H](C)CO)S3(=O)=O)cc1	none
COc1ccc(NC(=O)N2CCCCN3[C@@H](CO)[C@H](c4ccc(C#CCC(C)C)cc4)[C@@H]3C2)cc1	miR-122 inh 33
C[C@@H]1CN([C@@H](C)CO)C(=O)c2cc(C#CCN(C)C)cnc2O[C@@H]1CN(C)C(=O)Cc1ccncc1	none
COCC#Cc1cnc2c(c1)C(=O)N([C@H](C)CO)C[C@H](C)[C@H](CN(C)C(=O)Cc1ccccc1)O2	none
C[C@H](CO)N1C[C@H](C)[C@@H](CN(C)Cc2ccc(C(F)(F)F)cc2)Oc2c(NC(=O)c3nc4ccccc4s3)cccc2C1=O	none
C[C@@H]1CN([C@H](C)CO)C(=O)c2cc(C#Cc3cccnc3)cnc2O[C@@H]1CN(C)Cc1ccncc1	none
COCC(=O)N(C)C[C@H]1Oc2cc(Br)ccc2S(=O)(=O)N([C@@H](C)CO)C[C@H]1C	none
COc1ccc(S(=O)(=O)N(C)C[C@H]2Oc3cc(-c4ccccc4OC)ccc3S(=O)(=O)N([C@H](C)CO)C[C@H]2C)cc1	none
COCC(=O)Nc1ccc2c(c1)C(=O)N(C)[C@@H]1CC[C@H](CC(=O)NCCCN(C)C)O[C@H]1CO2	miR-122 inh 45.0
CC(=O)N(C)C[C@H]1Oc2cc(/C=C/c3ccccc3)ccc2S(=O)(=O)N([C@H](C)CO)C[C@@H]1C	none
COc1ccc(S(=O)(=O)N(C)C[C@H]2Oc3cc(C#CC4CC4)ccc3S(=O)(=O)N([C@H](C)CO)C[C@H]2C)cc1	none
C[C@H]1CN([C@@H](C)CO)C(=O)c2cc(-c3ccc(F)cc3)cnc2O[C@H]1CN(C)C(=O)c1ccccn1	none
COc1ccc(S(=O)(=O)N(C)C[C@H]2Oc3ccc(NC(=O)Nc4ccc(C(F)(F)F)cc4)cc3C(=O)N([C@H](C)CO)C[C@H]2C)cc1	none
CCCN(C)C[C@H]1Oc2cc(C#CC3CC3)ccc2S(=O)(=O)N([C@H](C)CO)C[C@H]1C	none
C[C@H]1CN([C@@H](C)CO)S(=O)(=O)c2ccc(C#Cc3cccnc3)cc2O[C@H]1CN(C)C(=O)C1CC1	none
COCC(=O)Nc1ccc2c(c1)C(=O)N(C)[C@@H]1CC[C@H](CC(=O)NCc3ccccc3F)O[C@H]1CO2	miR-122 inh 50.0
CC(C)CC#Cc1cnc2c(c1)C(=O)N([C@@H](C)CO)C[C@@H](C)[C@@H](CN(C)C(=O)Nc1cccc(F)c1)O2	none
C/C=C/c1ccc2c(c1)O[C@@H](CN(C)CCC)[C@@H](C)CN([C@H](C)CO)S2(=O)=O	none
CCCC#Cc1cnc2c(c1)C(=O)N([C@H](C)CO)C[C@@H](C)[C@@H](CN(C)C(=O)Cc1ccccc1)O2	none
Cc1ccccc1-c1ccc2c(c1)O[C@@H](CN(C)C(=O)Nc1ccccc1)[C@H](C)CN([C@H](C)CO)S2(=O)=O	none
Cc1ccc(OCC(O)Cn2c(=N)n(Cc3ccccc3)c3ccccc32)cc1 (stereo not given)	miR-122 inh 90
CO[C@@H]1CN(C)C(=O)c2cc(NC(=O)NC(C)C)ccc2OC[C@@H](C)N(C(=O)NC(C)C)C[C@H]1C	none
CC(C)C#Cc1cnc2c(c1)C(=O)N([C@H](C)CO)C[C@H](C)[C@H](CN(C)C(=O)CC1CC1)O2	none
COc1ccccc1-c1cnc2c(c1)C(=O)N([C@@H](C)CO)C[C@H](C)[C@@H](CN(C)C(=O)c1ccccc1)O2	none
Cc1ccc(S(=O)(=O)Nc2ccc3c(c2)C(=O)N([C@@H](C)CO)C[C@H](C)[C@H](CN(C)C(=O)Nc2ccc(F)cc2)OCCCC[C@@H](C)O3)cc1	none
CC(=O)Nc1ccc(-c2cc(-c3ccc(NC(C)=O)cc3)nc(-c3ccc(NC(C)=O)cc3)n2)cc1	miR-122 inh 32
C[C@H](CO)N1C[C@H](C)[C@@H](CN(C)Cc2ccccc2F)Oc2ncc(/C=C/c3ccccc3)cc2C1=O	none
CN[C@H]1C[C@H]2c3[nH]c4ccc(-c5ccc(OC)cc5)cc4c3CCN2C(=O)[C@H]1[C@H](C)O	miR-122 inh 32
COc1ccc(C#Cc2cnc3c(c2)C(=O)N([C@@H](C)CO)C[C@@H](C)[C@H](CN(C)CC2CCCC2)O3)cc1	none
CCS(=O)(=O)Nc1ccc2c(c1)C(=O)N(C)C[C@@H](OC)[C@H](C)CN[C@@H](C)CO2	none
COc1cccc(-c2cnc3c(c2)C(=O)N([C@@H](C)CO)C[C@H](C)[C@H](CN(C)Cc2ccccc2)O3)c1	none
COc1cccc(-c2cnc3c(c2)C(=O)N([C@H](C)CO)C[C@@H](C)[C@H](CN(C)Cc2ccccc2)O3)c1	none
CC(=O)N(C)C[C@@H]1Oc2cc(C#CC3(O)CCCC3)ccc2S(=O)(=O)N([C@@H](C)CO)C[C@@H]1C	none
CC(C)C(=O)Nc1ccc2c(c1)C(=O)N(C)[C@H]1CC[C@H](CC(=O)NCc3cccc(F)c3)O[C@@H]1CO2	none
COCC#Cc1cnc2c(c1)C(=O)N([C@H](C)CO)C[C@@H](C)[C@H](CN(C)C(=O)C1CCOCC1)O2	none
C[C@H](O)C#Cc1ccc2c(c1)O[C@H](CN(C)Cc1cncnc1)[C@H](C)CN([C@H](C)CO)S2(=O)=O	none
Cc1sc2ncnc(N/N=C/c3ccccc3O)c2c1C	miR-122 inh 36.5
COc1ccc(CN(C)C[C@@H]2Oc3c(NC(=O)C4CCCCC4)cccc3C(=O)N([C@H](C)CO)C[C@H]2C)cc1	none
CCCNC(=O)N(C)C[C@H]1Oc2ncc(C#C[C@H](C)O)cc2C(=O)N([C@H](C)CO)C[C@@H]1C	none
C[C@@H]1CN([C@H](C)CO)C(=O)c2cc(N(C)C)ccc2O[C@@H]1CN(C)Cc1ccc(C(=O)Nc2ccccc2N)cc1	none
COc1ccc(CN(C)C[C@@H]2OCCCC[C@H](C)Oc3ccc(NC(=O)Nc4ccc(C(F)(F)F)cc4)cc3C(=O)N([C@H](C)CO)C[C@@H]2C)cc1	miR-122 inh 31
CCOc1ccc(S(=O)(=O)Nc2cc(C)ccn2)c2ccccc12	none
C[C@@H]1CN([C@@H](C)CO)C(=O)c2cc(NC(=O)Nc3cccc4ccccc34)ccc2O[C@@H](C)CCCCO[C@@H]1CN(C)CC1CCCCC1	miR-122 inh 34
CO[C@H]1CN(C)C(=O)c2cc(NC(=O)Cc3ccccc3)ccc2OC[C@@H](C)N(C)C[C@@H]1C	none
CCO/C=C1\N=C(c2ccc(F)cc2)OC1=O	miR-122 inh 60.0
C[C@H]1CN([C@@H](C)CO)C(=O)c2cc(-c3cccc(F)c3)cnc2O[C@@H]1CN(C)Cc1ccncc1	none
